Source: PubChem BioAssay (Tox21)
Records with an inconclusive call do not appear. Entries that show only a call come without a potency. The source holds several records for some structures; these can differ, active in one and inactive in another. Active and inactive are the calls of the source. Calls come from the whole dose curve; as a rule, active = well fitted inhibition curve with a large enough effect in the repeat runs; inconclusive = weak or mixed curves, or effect the other way; inactive = no such curve, though single readings can be large or run the other way.

Biological target: Nuclear receptor ROR-gamma (Homo sapiens) (UniProt P51449)
Experiment: qHTS assay to identify small molecule antagonists of the retinoid-related orphan receptor gamma (ROR-gamma) signaling pathway (AID 1159521; note: nearly all actives have a fitted effect of over 50% in size)
Conditions: Tet-on RORgamma CHO cells, RORE-luciferase, 16 h; series mostly up to 92.4 µM
Text: U.S. Tox21 Program National Center for Advancing Translational Sciences [NCATS] NIH Chemical Genomics Center [NCGC] U.S. Environmental Protection Agency [EPA] National Institutes of Environmental Health Sciences [NIEHS] National Toxicology Program [NTP] U.S. Food and Drug Administration [FDA] Tox21 Assay Overview: Nuclear steroid hormone receptors are involved in many biological processes including inflammatory responses, cell proliferation, and apoptosis. Environmental factors or compounds disrupting these nuclear receptor pathways and gene expression may promote susceptibility to immunotoxicants and autoimmune diseases. One important group of these expression factors are the retinoid-related orphan receptors. To assess compounds that may interfere with the retinoid-related orphan receptor gamma (ROR-gamma) transcription factor, a cell-based luciferase assay was used. The CHO cell-based assay utilizes a TET-inducible ROR expression factor and ROR response element-LUC reporter gene. Reporter gene activity was induced using Doxycycline Hyclate and measured after 16 hr incubation. Tet-on ROR gamma CHO cells were used to screen against the Tox21 10K compound library for ROR gamma antagonists by quantification of decreased reporter gene activity in terms of decreased luminescence.
Tox21 Assay Protocol Summary: Tet-on ROR gamma CHO cells were dispensed at 1,000 cells in 4 uL of culture medium per well into white wall/solid bottom 1536-well plates using a Multidrop Combi (Thermo Scientific, Waltham, MA) dispenser. Following incubation at 37 C and 5% CO2 for 4 hr, 23 nL of compounds dissolved in DMSO, positive controls or DMSO only were transferred by a Pintool station (Kalypsys, San Diego, CA) and after 2 hr incubation at 37 C, one ul of 1 uM (final concentration) of Doxycycline Hyclate was added to all the wells by using a Flying Reagent Dispenser (FRD) (Aurora Discovery, San Diego, CA). After 16 hr incubation at 37 C and 5% CO2, 5 uL of ONE-Glo reagent (Promega Corporation, Madison, WI) was added to each assay plate using FRD. After 30 min incubation at room temperature, luminescence was quantified on a ViewLux plate reader (Perkin Elmer, Waltham, MA).
Potency is the fitted concentration of half-maximal effect.

SMILES	Potency
O=C(CC(C(=O)OC1CCCCC1)S(=O)(=O)O)OC1CCCCC1 (stereo not given)	inactive
OCc1cccnc1	inactive
COc1ccc2cc([C@H](C)C(=O)O)ccc2c1	inactive
NNc1nncc2ccccc12	inactive
O=c1[nH]nnc2ccccc12	inactive
Cc1cccnc1	inactive
CCCCCC/C(C=O)=C\c1ccccc1	inactive
c1ccc2scnc2c1	inactive
CCCSc1ccc2nc(NC(=O)OC)[nH]c2c1	inactive
CN(C)CCCN	inactive
CSCCC=O	inactive
CC1=C(C)S(=O)(=O)CCS1(=O)=O	54.5 µM (active)
CCCCCCCC(=O)OC	inactive
CCCCCCCCCCCCOCCO	inactive
CCCCCCCCCC	inactive
C=C(C)C(=O)O[C@H]1C[C@@H]2CC[C@@]1(C)C2(C)C	963 nM (active) and inactive
c1c[nH]cn1	inactive
COc1ccc(Cl)cc1C(=O)NCCc1ccc(S(=O)(=O)NC(=O)NC2CCCCC2)cc1	inactive
COc1ccc(Nc2ccccc2)c(C)c1	inactive
O=C(O)c1cc(=O)c2c(OCC(O)COc3cccc4oc(C(=O)O)cc(=O)c34)cccc2o1	inactive

SMILES	Potency
C[C@H]1C[C@H]2[C@@H]3CCC4=CC(=O)C=C[C@]4(C)[C@@]3(F)[C@@H](O)C[C@]2(C)[C@@]1(O)C(=O)CO	inactive
Cc1cccc(O)c1	inactive
Cc1occc(=O)c1O	inactive
Nc1cc([N+](=O)[O-])ccc1O	inactive
CC(C)(N)CO	inactive
CCCCN(CCCC)CCCC	inactive
O=C(O)CCCCCCCCCCC(=O)O	inactive
C=C(C)C(=O)Nc1ccc(Cl)c(Cl)c1	inactive
O=C(O)CCCC[C@@H]1SC[C@@H]2NC(=O)N[C@@H]21	inactive
COS(C)(=O)=O	inactive
CC(=O)OCC(=O)[C@@]12N=C(C)O[C@@H]1C[C@H]1[C@@H]3CCC4=CC(=O)C=C[C@]4(C)[C@H]3[C@@H](O)C[C@@]12C	inactive
OC[C@H]1O[C@@](CO)(O[C@H]2O[C@H](CO)[C@@H](O)[C@H](O)[C@H]2O)[C@@H](O)[C@@H]1O	inactive
FC(F)(F)c1ccc(Cl)c(Cl)c1	inactive
CC1CCC2CC1C2(C)C (stereo not given)	inactive
C=CCOC(=O)c1ccccc1C(=O)OCC=C	inactive
CCCCOC(=O)COc1ccc(Cl)cc1Cl	19.5 µM (active) and inactive
COCCCOc1ccnc(CS(=O)c2nc3ccccc3[nH]2)c1C (stereo not given)	inactive
Oc1cccc2ccccc12	inactive
Nc1ccccc1[N+](=O)[O-]	inactive
CC1CCC(C(C)C)C(O)C1 (stereo not given)	inactive
